Screens deposited in PubChem BioAssay by several laboratories.
A selection: hits, their analogues and other compounds. The true share with any hit is near 2.6%.
TPT1 inhibitor: blocks Candida albicans tRNA 2'-phosphotransferase. recombinant caTPT1, FP RNA substrate dephosphorylation. hit rate 0.81% among 300,000. inhibition, % at 5 µM. AID 1962;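 active = inhibition above the mean of all tested compounds plus 3 SD, set per screening campaign, cut at about 24% in these data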
CRFR2-BP ag: agonists of human CRF-binding protein/CRF-R2 receptor complex; hit rate 0.46% among 350,000; activation, % at 13.2 µM; HEK293 CRF-R2/CRF-BP, calcium dye fluorescence (FLIPR); percent of saturating CRF peptide response; AID 588473;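 active = activation of at least 50%, plus an integration ratio under a set limit after plate pattern correction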
Myeloid diff 2: compounds promoting myeloid differentiation; ER-HoxA9 myeloid progenitors, lysozyme-GFP differentiation, flow cytometry; calls only at 10 µM; hit rate 1% among 360,000; AID 624256;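 active = normalized GFP-positive differentiation at or above the plate's own cutoff, the solvent-only control mean plus 3 SD; inconclusive = no clear call, values can overlap the other calls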;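 note: cells exposed to compound for four days before flow analysis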
IDE cell inh: inhibits human insulin-degrading enzyme in HEK cells; inhibition, % at 5.59 µM; hit rate 0.41% among 320,000; FAbetaB cleavage, fluorescence polarization;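 active = percent inhibition above the average of all tested compounds plus 3 SD, set per screening campaign, cut at about 16% in these data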;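 note: IDE supplied by intact live HEK cells; FP after avidin binding of uncleaved biotin substrate so inhibition keeps polarization high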
IDE act: IDE (human) activation, cell-based; P14735; HEK cells, FAbeta-B cleavage, fluorescence polarization; 0% vehicle, 100% cell-free pure enzyme wells; activation, % at 5.96 µM; hit rate 0.073% among 340,000; AID 493087;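 active = activation above the mean of all tested compounds plus 3 SD, set per screening campaign, cut at about 17% in these data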
CRFR2-BP antag: blocks CRF-induced signaling of the CRF-BP/CRF-R2 complex; HEK293 CRF-R2/CRF-BP, CRF-induced calcium fluorescence; inhibition, % at 11.8 µM; hit rate 0.59% among 350,000;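 active = inhibition of the ligand-induced calcium signal above about 50% at the single tested concentration, limit read from the data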
caTPT1 confirm: confirmation of Candida albicans TPT1 inhibitors | hit rate 74% among 2,400 | recombinant caTPT1, fluorescence polarization, RNase T1 coupled | inhibition, % at 5 µM | AID 2149 | shares compounds with TPT1 inhibitor;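 active = inhibition above the primary screen limit, the mean inhibition of all tested compounds plus 3 SD, cut at about 25% in these data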
RNase T1 inh: blocks Aspergillus oryzae RNase T1, a TPT1 counter-screen; shares compounds with TPT1 inhibitor; RNase T1 cleavage, fluorescence polarization, 1536-well; inhibition, % at 5 µM; hit rate 83% among 2,400; AID 2153;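 active = inhibition above the solvent-only control well mean plus 3 SD, limit set per screening run, cut at about 23% in these data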;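 note: inhibitors block cleavage so intact labeled substrate keeps polarization high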
Numbers stand for hits; n = inactive; u = inconclusive; x = no result given; + = active, no number.

SMILES | TPT1 inhibitor | CRFR2-BP ag | Myeloid diff 2 | IDE cell inh | IDE act | CRFR2-BP antag | caTPT1 confirm | RNase T1 inh
Cc1cc(/C=C2\SC(=S)N(C)C2=O)c(C)n1-c1ccc(O)cc1 | 120 | n | n | n | n | n | 129 | 129
COc1ccc(/C=C2/SC(=S)N(CCC(=O)N3CCN(C)CC3)C2=O)cc1 | n | n | n | n | n | n | x | x
Cc1ccc(-n2cccc2/C=C2/C(=N)N3C(=NC2=O)SN=C3S(C)(=O)=O)cc1Cl | 32.1 | n | u | n | n | 50.3 | 35.2 | 48.4
Cc1ccc(C(=O)NCCc2nnc3ccc(SCC(=O)Nc4nnc(C)s4)nn23)cc1 | x | n | n | x | x | n | x | x
CN(C)S(=O)(=O)c1ccc(NC(=O)Cn2nc(-c3ccc4c(c3)OCCO4)ccc2=O)cc1 | x | n | n | x | n | n | x | x
Cc1ccc(C)n1-c1cccc(C(=O)Nc2ccccc2)c1 | 38 | n | n | n | n | n | 40 | 50
O=C1OCCC1Sc1nc2cc(Cl)ccc2s1 (stereo not given) | n | n | n | n | n | n | x | x
CCOC(=O)N1CCC(N2Cc3cccc(C(=O)Nc4ccc(N(CC)CC)cc4C)c3C2=O)CC1 | n | n | n | n | n | n | x | x
CN1CCc2c(sc3c2c(=O)n(-c2ccc(Cl)cc2)c2nncn32)C1 | n | n | n | n | n | n | x | x
O=C1NN(c2ccccc2)C(=O)C1=Cc1ccccc1O | x | n | n | x | x | n | x | x
COc1cc(CC(=O)Nc2sccc2C(N)=O)cc(OC)c1OC | 76 | n | n | n | n | n | n | 25
COc1ccc(N=NC2=C(O)CC(C)(C)CC2=O)c(OC)c1 | 60 | n | n | n | n | n | 61 | 75
O=c1[nH]c(=S)[nH]c2c1C(c1ccc(Br)cc1)c1c([nH]c(=S)[nH]c1=O)O2 | 82 | n | n | n | n | n | n | n
Cc1ccc(N=Cc2sc(O)c3ccccc23)c(C)c1 | 117 | n | n | n | n | n | 80 | 94
Cc1cccc(NS(=O)(=O)c2cccc(C(=O)NCCCN3CCOCC3)c2)c1 | n | n | n | n | n | n | x | x
Cc1cc(SCC(=O)c2ccc(O)c(O)c2)n2nc(C)c(-c3ccccc3)c2n1 | n | n | n | n | n | n | x | x
Cc1sc(-n2c(C)cc(/C=C3\SC(=S)NC3=O)c2C)c(C#N)c1C | 45 | n | n | n | n | n | 60 | 75
Nc1c(C(=O)c2ccc(Cl)cc2)sc2nsc(SCCN3CCOCC3)c12 | 41 | 92 | + | n | n | n | 57 | 69
Cc1cc(N/N=C/c2ccc([N+](=O)[O-])o2)nc2ccccc12 | 49 | n | + | n | n | n | 50 | 64
CCN(CC)c1ccc(/C=C2\NC(=O)NC2=O)cc1 | 27 | n | n | n | n | n | 36 | 50
CCOC(=O)/C(C#N)=C\c1ccc(N2CCN(C/C=C/c3ccccc3)CC2)cc1 | 46 | 55 | + | n | n | n | 82 | 92
Cc1ccccc1-n1c(C)cc(/C=N/Nc2ccc([N+](=O)[O-])cn2)c1C | 38 | n | n | n | n | n | 41 | 56
O=S(=O)(NCCc1ccc2c(c1)OCCO2)c1cccs1 | 26 | n | n | n | n | n | n | 27
O=C(CCN1C(=O)/C(=C\c2cccs2)SC1=S)Nc1ccccn1 | 32 | n | n | n | n | n | 28 | 41
COc1ccc(CCN2C(=O)C(Oc3ccccc3C)C2c2ccc3c(c2)OCO3)cc1OC (stereo not given) | n | n | n | n | n | n | x | x
CC1Nc2ccc(C(=O)NC3CCCCC3)cc2NC1=O (stereo not given) | 34 | n | + | n | n | n | 39 | 48
O=[N+]([O-])c1ccc(N/N=C\c2cccn2-c2ccccc2)nc1 | 88 | n | n | n | n | n | 78 | 90
CN1CCc2c(sc(NC(=O)c3ccc(S(=O)(=O)N4CCc5ccccc54)cc3)c2C(N)=O)C1 | 34 | x | x | n | x | x | 51 | 63
CCOc1cc(CNCc2cccnc2)ccc1OCC(=O)NC(C)(C)C | n | n | n | n | n | n | x | x
